The structures appear in SMILES notation. Records with an inconclusive call do not appear. Active and inactive are the calls of the source. The call rests on the fitted dose curve; in most records, active means well fitted inhibition curve with a large enough effect; inconclusive means small, poorly fitted or top-dose-only effect, or effect the other way; inactive means flat fitted curve, though single readings scatter.
On the % scale 0 is the no-effect control and ±100 the full control effect.

Sequence of ATP-dependent 6-phosphofructokinase (Trypanosoma brucei brucei) (O15648 whole entry, looked up): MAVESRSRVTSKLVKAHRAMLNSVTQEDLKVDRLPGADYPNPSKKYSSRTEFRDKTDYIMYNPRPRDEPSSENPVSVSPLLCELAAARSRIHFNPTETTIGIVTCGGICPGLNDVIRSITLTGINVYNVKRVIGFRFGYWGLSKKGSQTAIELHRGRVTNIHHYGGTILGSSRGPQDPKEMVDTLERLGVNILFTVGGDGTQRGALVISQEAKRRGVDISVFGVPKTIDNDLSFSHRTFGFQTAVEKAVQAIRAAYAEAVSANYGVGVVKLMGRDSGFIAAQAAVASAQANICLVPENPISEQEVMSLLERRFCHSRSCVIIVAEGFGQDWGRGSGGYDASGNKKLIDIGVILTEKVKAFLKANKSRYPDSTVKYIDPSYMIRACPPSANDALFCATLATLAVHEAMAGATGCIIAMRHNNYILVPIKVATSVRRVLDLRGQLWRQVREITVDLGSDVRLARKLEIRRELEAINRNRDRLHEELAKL

This assay addresses ATP-dependent 6-phosphofructokinase (Trypanosoma brucei brucei) (UniProt O15648). Description: qHTS Assay to Find Inhibitors of T. brucei phosphofructokinase: hit validation (AID 492961).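 Further: luminescence reports ADP formed as PFK phosphorylates fructose-6-phosphate with ATP.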 The settings on record: T. brucei PFK, ADP-Glo luminescence; series mostly up to 51.4 µM; activity change, negative = inhibition: at the top concentration. The method in brief:
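Percent activity derived from corrected luminescence, normalized between 0x and 1x enzyme controls, then fitted to concentration-response curves. Conditions: 1.25 nM PFK, 0.1 mM ATP, 0.5 mM F6P, 45 min RT.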
A general note: Quantitative high-throughput screening tests each substance at several concentrations.
On to `Cc1ncc(C[n+]2csc(CCO)c2C)c(N)n1`, for which the “activity change, negative = inhibition” value is 8.23% [at 24.3 µM] (inactive).

With `O=C(CCCN1CCC(C(=O)c2ccc(F)cc2)CC1)c1ccc(F)cc1`, the “activity change, negative = inhibition” value was 2.16% (inactive).

As for `CCCCC[C@H](O)/C=C/[C@@H]1[C@H]2C/C(=C/CCCC(=O)O)O[C@H]2C[C@H]1O`, the “activity change, negative = inhibition” value was 9.58% (inactive).

Take `FC(F)(F)COCC(F)(F)F`: the “activity change, negative = inhibition” value was 2.37% (inactive).

For the molecule `CCCOC(=O)c1ccccc1O`, the “activity change, negative = inhibition” value is 7.82% (inactive).

In the case of `CCOC(C)OCC`, the “activity change, negative = inhibition” value was 5.81% (inactive).

Consider `FC(F)(F)C(F)(F)C(F)(F)C(F)(F)C(F)(F)F`, for which the “activity change, negative = inhibition” value was 2.6% (inactive).

Take `OC1OC[C@@H](O)[C@H](O)[C@@H]1O` (stereo partly specified): the “activity change, negative = inhibition” value was -1.73% (inactive).

Regarding `CN(C)CCOc1ccc(/C(=C(/CCCl)c2ccccc2)c2ccccc2)cc1`, the “activity change, negative = inhibition” value was -5.67% (inactive).

`O=C(NNCNNC(=O)c1ccncc1)c1ccncc1`: the “activity change, negative = inhibition” value was -9.65% (inactive).

As for `C[C@H](CCC(=O)O)[C@H]1CC[C@H]2[C@@H]3CC[C@@H]4C[C@H](O)CC[C@]4(C)[C@H]3C[C@H](O)[C@]12C`, the “activity change, negative = inhibition” value was -6.93% (inactive).

Take `CCOc1ccc(NC(=S)Nc2ccc(OCC)cc2)cc1`: the “activity change, negative = inhibition” value was -6.78% (inactive).

Regarding `N#Cc1ccc2c(c1)N(CCCN1CCC(O)CC1)c1ccccc1S2`, the “activity change, negative = inhibition” value was -0.594% (inactive).

`CCCCCCCCCCCCOCCCN`: the “activity change, negative = inhibition” value is -0.748% (inactive).

As for `CC1CCCCN1CCCOC(=O)c1ccccc1` (stereo unspecified), the “activity change, negative = inhibition” value is -7.94% (inactive).

Regarding `NC(=O)C1c2ccccc2CCc2ccccc21`, the “activity change, negative = inhibition” value is 6.08% (inactive).

For `CCOC(=O)c1cc(-c2ccccc2)nc2ccc(C)cc12`, the “activity change, negative = inhibition” value was -4.89% (inactive).

Consider `Cc1ncc[nH]1`, for which the “activity change, negative = inhibition” value is -3.29% (inactive).

For `CC(=O)[O][Al][O]C(C)=O`, the “activity change, negative = inhibition” value was 2.62% (inactive).

Take `CC(=O)Oc1cccc(C(=O)O)c1OC(C)=O`: the “activity change, negative = inhibition” value is -0.444% (inactive).

Regarding `Cc1cc(=O)c(C(=O)N[C@@H](C(=O)N[C@@H]2C(=O)N3C(C(=O)O)=C(CSc4nnnn4C)CS[C@H]23)c2ccc(O)cc2)c[nH]1`, the “activity change, negative = inhibition” value is -6.54% (inactive).

In the case of `CN1c2c(nc(N)[nH]c2=O)NCC1CNc1ccc(C(=O)NC(CCC(=O)O)C(=O)O)cc1` (stereo unspecified), the “activity change, negative = inhibition” value is -11.2% (inactive).

As for `COC(=O)[C@@H](N)CS`, the “activity change, negative = inhibition” value was 2.57% (inactive).

`CS(=O)(=O)OCC(O)C(O)COS(C)(=O)=O` (stereo unspecified): the “activity change, negative = inhibition” value was 8.1% (inactive).

With `CCN(CC)C(=S)S`, the “activity change, negative = inhibition” value is 7.93% (inactive).

On to `CC(C)C1=CC2=CC[C@@H]3[C@](C)(CCC[C@@]3(C)C(=O)O)[C@H]2CC1`, for which the “activity change, negative = inhibition” value is -1.23% (inactive).

On to `O=P(O)(O)OP(=O)(O)OP(=O)(O)O`, for which the “activity change, negative = inhibition” value is 3.06% (inactive).

As for `CC/C(=C(/CC)c1ccc(OP(=O)(O)O)cc1)c1ccc(OP(=O)(O)O)cc1`, the “activity change, negative = inhibition” value is 0.82% (inactive).

As to `CC(CCc1ccc(O)cc1)NCC(O)c1ccc(O)cc1` (stereo unspecified), the “activity change, negative = inhibition” value was -5.11% (inactive).

Consider `CN=C1C=CC(=C(c2ccc(N(C)C)cc2)c2ccc(N(C)C)cc2)C=C1`, for which the “activity change, negative = inhibition” value is -15.3% (inactive).

Take `CCCCCCCCCC(=O)NO`: the “activity change, negative = inhibition” value is 3.22% (inactive).

With `Cc1ccccn1`, the “activity change, negative = inhibition” value was 6.94% (inactive).

For the molecule `COc1ccc(/C=C/C(=O)O)cc1`, the “activity change, negative = inhibition” value was 12.3% (inactive).

As for `CCCC(=O)O`, the “activity change, negative = inhibition” value was -0.335% (inactive).

As for `COc1ccc(C(=O)c2ccc(C)cc2)c(O)c1`, the “activity change, negative = inhibition” value is -0.436% (inactive).

As for `C[C@]12CC[C@@H]3c4ccc(OC(=O)c5ccccc5)cc4CC[C@H]3[C@@H]1CC[C@@H]2O`, the “activity change, negative = inhibition” value was -3.9% (inactive).
